The test system of assay [1] is Human papillomavirus type 1a protein E7 (residues 44-93). Nature of the assay: small molecules binding HPV E7 44-93 – biochemical, small-molecule microarray, residues 44-93, 635 nm fluorescence, primary screen (AID 1108).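 Further: E7 fragment applied at 1 µg/mL in TBST for 1 h at 4 C; score combines spot fluorescence with its signal to noise ratio.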 Conditions: fluorescence 635 nm, higher = more signal.
The nature of assay [2]: hepatitis C replication reporter changes, two-sided – Huh7 cells, luciferase reporter, HCV replication inhibitor project, primary screen (AID 1109).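 Further: huh7 hepatoma cells harbouring a luciferase neomycin HCV replicon reporter; luciferase luminescence as measure of HCV replicon replication; test concentration not given here.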 The following applies: Huh7 HCV replicon luciferase reporter, 48 h; higher = more signal. (In a reporter assay the amount or activity of a reporter protein is the signal.)
Assay [3] deals with Left-right determination factor 2 (Homo sapiens) (UniProt O00292). Put plainly: small molecules binding LEFTY2 protein – biochemical, small-molecule microarray, 635 nm fluorescence scan, primary screen (AID 1110). The following applies: higher = more signal.
Sequence of Left-right determination factor 2 (Homo sapiens) (O00292 whole entry, looked up): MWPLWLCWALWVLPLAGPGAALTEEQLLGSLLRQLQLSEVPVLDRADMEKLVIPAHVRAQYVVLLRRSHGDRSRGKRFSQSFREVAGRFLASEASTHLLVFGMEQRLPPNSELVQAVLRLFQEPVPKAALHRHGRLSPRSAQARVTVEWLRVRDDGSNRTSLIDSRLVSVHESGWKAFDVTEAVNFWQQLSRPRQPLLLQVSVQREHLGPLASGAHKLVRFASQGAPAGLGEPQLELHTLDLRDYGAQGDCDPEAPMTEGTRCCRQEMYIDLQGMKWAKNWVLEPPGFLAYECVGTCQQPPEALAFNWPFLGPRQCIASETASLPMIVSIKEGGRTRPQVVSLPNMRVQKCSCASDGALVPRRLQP
The target in assay [4] is Calmodulin-1 (Homo sapiens) (UniProt P0DP23). Put plainly: small molecules binding calmodulin-1 with EGTA – biochemical, small-molecule microarray, Cy5-labelled CALM1, profiling panel (AID 1111).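 Further: labelled calmodulin applied in Tris saline Tween buffer holding calcium plus EGTA and DTT.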 The following applies: Cy5-CALM1 binding fluorescence, higher = more signal.
The target is the same in assay [5]. Put plainly: small molecules binding Ca-loaded calmodulin-1 – biochemical, small-molecule microarray, Cy5-labelled CALM1, plus calcium, artefact control for SMM control-protein annotation, profiling panel (AID 1112).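 Further: score merges spot fluorescence with signal to noise from triplicate slides.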 The following applies: Cy5-CALM1 binding fluorescence, higher = more signal.
A short description of assay [6]: probe aWnt5a binding to arrayed compounds – biochemical, biotinylated probe, 635/667 nm fluorescence, primary screen (AID 1113).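 Further: score merges 667 nm fluorescence intensity with signal-to-noise per printed feature.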 Conditions: small-molecule microarray, higher = more signal.
Assay [7] is described as follows: probe aShh binding to arrayed compounds – biochemical, biotinylated probe, 635/667 nm fluorescence, primary screen (AID 1114).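 Further: probe is biotin-labelled aShh protein from a stem cell growth factor screen; measures binding of labelled protein to compounds printed on the slide; score merges feature fluorescence at 667 nm with signal-to-noise.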 Conditions: small-molecule microarray, higher = more signal.
A short description of assay [8]: probe aNog binding to arrayed compounds – biochemical, biotinylated probe, 635/667 nm fluorescence, primary screen (AID 1115).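 Further: probe is biotinylated aNog protein used at 0.15 µg/mL for 1 h at 4 C; z-score combines 667 nm fluorescence of each spot with its signal to noise.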 Conditions: small-molecule microarray, higher = more signal.
Assay [9] has as its target Torsin-1A-interacting protein 1 (Homo sapiens) (UniProt Q5JTV8). Put plainly: compound microarray binding of lysate hLAP1 – cell lysate, small-molecule microarray, COS7 lysate, 635/667 nm fluorescence, primary screen (AID 1116). Conditions: 635 nm fluorescence, higher = more signal.
Assay [10] has as its target Alpha-bungarotoxin (Bungarus multicinctus) (UniProt P60615). Put plainly: compounds binding labelled alpha-BTX control protein – biochemical, small-molecule microarray, Alexa647 label, 635/667 nm fluorescence, artefact control for SMM control protein annotation, profiling panel (AID 1117). The following applies: alpha-BTX-A647 binding fluorescence, higher = more signal.

Assay [11] has as its target Albumin (Bos taurus) (UniProt P02769). Put plainly: compounds binding labelled BSA control protein – biochemical, small-molecule microarray, Alexa647 label, 635/667 nm fluorescence, artefact control for SMM control protein annotation, profiling panel (AID 1118).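 Further: score merges 667 nm emission intensity and signal-to-noise per printed compound spot.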 Conditions: BSA-A647 binding, fluorescence 635 nm, higher = more signal.
The nature of assay [12]: probe aXIP binding to arrayed compounds – biochemical, NeuroSMM set, 635/667 nm fluorescence, primary screen (AID 1119).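 Further: probe is the protein aXip251-270 applied at 1 µg/mL to compound-printed slides; binding of probe to printed compounds measured as 667 nm fluorescence plus signal to noise.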 Conditions: small-molecule microarray, higher = more signal, called active from +8 up or from −8 down.
Assay [13] in a line: probe aNOTCH3 binding on compound microarray – biochemical, small-molecule microarray, 635/667 nm fluorescence, primary screen (AID 1120).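 Further: probe is a biotin-tagged antibody raised against NOTCH3 rather than NOTCH3 protein; score merges spot fluorescence near 667 nm with spot signal to noise.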 The following applies: higher = more signal.
The nature of assay [14]: probe aNOTCH2 binding on compound microarray – biochemical, small-molecule microarray, 635/667 nm fluorescence, primary screen (AID 1121).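 Further: score merges feature fluorescence read at 667 nm with its signal to noise.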 The following applies: higher = more signal.
Assay [15] addresses Carbonic anhydrase 2 (Homo sapiens) (UniProt P00918). Nature of the assay: compounds binding carbonic anhydrase 2 – biochemical, small-molecule microarray, Alexa647-labelled CAII, profiling panel (AID 1122). Conditions: CAII-A647 binding fluorescence, higher = more signal.
Assay [16] is described as follows: COS7 lysate on small-molecule microarray, probe aHis, 635 nm (AID 1123).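 Further: z-score combines 667nm fluorescence intensity with signal-to-noise per printed compound spot.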 The following applies: COS7 cell lysate, fluorescence, higher = more signal.
A short description of assay [17]: probe aLAP1 signal on lysate-treated microarray – cell lysate, small-molecule microarray, COS7 lysate, primary screen (AID 1124).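 Further: lysate comes from COS7 cells expressing LAP1 and is applied at 0.3 µg/mL; score merges spot fluorescence near 667 nm with signal-to-noise over triplicate slides.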 Conditions: probe aLAP1, fluorescence, higher = more signal.
For assay [18], the system named is Sam68 (KHDRBS1). Nature of the assay: compounds binding KHDRBS1 protein – biochemical, small-molecule microarray, 635 nm fluorescence, primary screen (AID 1125).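 Further: score merges 667 nm channel intensity with signal to noise over triplicate slides.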 The following applies: higher = more signal.
Assay [19] has as its system Chordin-like protein 2 (CHRDL2). Nature of the assay: compounds binding chordin-like 2 – biochemical, small-molecule microarray, 635 nm fluorescence, primary screen (AID 1126).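 Further: printed compound slides probed with Chrdl2 protein at 4 µg/mL for 1 h at 4 C; score merges 667 nm emission intensity with signal to noise over three replicate slides.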 The following applies: fluorescence 635 nm, higher = more signal.
Assay [20] concerns the target Concanavalin-A (Canavalia ensiformis) (UniProt P02866). Nature of the assay: compounds binding concanavalin A lectin – biochemical, small-molecule microarray, Alexa647 label, 635 nm, artefact control for SMM control protein annotation, primary screen (AID 1127).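 Further: z combines 667 nm emission intensity with signal-to-noise across three replicate slides.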 The following applies: ConA-A647 binding fluorescence, higher = more signal.

The source made the active and inactive calls.

Sequence of Albumin (Bos taurus) (P02769 whole entry, looked up): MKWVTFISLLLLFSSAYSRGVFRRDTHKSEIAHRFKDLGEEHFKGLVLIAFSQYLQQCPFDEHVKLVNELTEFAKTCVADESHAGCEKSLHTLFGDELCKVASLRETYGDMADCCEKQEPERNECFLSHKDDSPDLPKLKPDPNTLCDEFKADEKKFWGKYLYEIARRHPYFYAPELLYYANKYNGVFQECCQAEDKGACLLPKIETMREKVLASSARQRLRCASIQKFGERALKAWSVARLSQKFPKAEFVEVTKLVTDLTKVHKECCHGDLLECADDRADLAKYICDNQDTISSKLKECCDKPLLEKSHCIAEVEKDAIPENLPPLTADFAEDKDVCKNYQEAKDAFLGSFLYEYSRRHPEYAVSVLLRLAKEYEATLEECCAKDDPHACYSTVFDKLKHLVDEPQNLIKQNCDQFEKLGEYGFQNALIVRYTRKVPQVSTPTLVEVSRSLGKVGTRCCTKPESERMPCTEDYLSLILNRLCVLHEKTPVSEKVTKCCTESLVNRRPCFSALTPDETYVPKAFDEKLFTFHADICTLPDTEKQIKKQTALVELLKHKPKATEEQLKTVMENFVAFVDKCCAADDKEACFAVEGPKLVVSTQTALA
Sequence of Alpha-bungarotoxin (Bungarus multicinctus) (P60615 whole entry, looked up): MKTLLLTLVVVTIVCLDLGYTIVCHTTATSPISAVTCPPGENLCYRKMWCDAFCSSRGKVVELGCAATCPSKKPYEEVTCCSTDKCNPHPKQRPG
Sequence of Torsin-1A-interacting protein 1 (Homo sapiens) (Q5JTV8 whole entry, looked up): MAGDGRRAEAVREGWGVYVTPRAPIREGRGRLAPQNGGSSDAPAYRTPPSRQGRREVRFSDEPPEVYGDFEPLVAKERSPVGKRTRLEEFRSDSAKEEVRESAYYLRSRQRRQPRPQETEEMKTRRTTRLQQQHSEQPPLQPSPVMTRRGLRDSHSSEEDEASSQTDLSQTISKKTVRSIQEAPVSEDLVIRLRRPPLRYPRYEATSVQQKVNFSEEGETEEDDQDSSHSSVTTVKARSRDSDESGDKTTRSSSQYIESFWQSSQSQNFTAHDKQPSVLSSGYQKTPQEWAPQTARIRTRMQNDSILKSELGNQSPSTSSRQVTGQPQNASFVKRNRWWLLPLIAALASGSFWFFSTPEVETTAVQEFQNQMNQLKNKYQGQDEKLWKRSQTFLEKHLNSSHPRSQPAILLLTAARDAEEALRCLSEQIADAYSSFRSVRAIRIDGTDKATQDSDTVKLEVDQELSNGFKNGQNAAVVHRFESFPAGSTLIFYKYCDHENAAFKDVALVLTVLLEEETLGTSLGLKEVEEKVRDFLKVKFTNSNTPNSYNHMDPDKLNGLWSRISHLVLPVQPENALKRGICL
Sequence of Concanavalin-A (Canavalia ensiformis) (P02866 whole entry, looked up): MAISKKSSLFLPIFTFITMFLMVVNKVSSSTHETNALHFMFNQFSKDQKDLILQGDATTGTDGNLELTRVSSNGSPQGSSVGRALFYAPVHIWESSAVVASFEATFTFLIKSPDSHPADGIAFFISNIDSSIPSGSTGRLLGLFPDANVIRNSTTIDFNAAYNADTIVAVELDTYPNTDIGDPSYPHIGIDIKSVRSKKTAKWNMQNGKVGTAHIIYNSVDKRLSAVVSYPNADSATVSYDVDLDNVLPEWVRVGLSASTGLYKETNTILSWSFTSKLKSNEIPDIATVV

In the case of `O=C(NCc1ccccc1)[C@]1(Cc2ccccc2)N=C(c2ccc(OCCCO)cc2)O[C@@H]1c1ccccc1`, the composite z-score in assay [1] is 1.4; in [3], -0.126; in assay [4], 2.01; in assay [5], 1.1; in assay [6] it was -0.13; in [7] it was -0.305. Besides, the composite z-score in [8] is 0.044; in assay [9], 0.652; in [10] it was 0.351; in assay [11] it was 0.895; in assay [13], 0.062; in assay [14], -0.0519. Also, the composite z-score in [15] is 0.604; in assay [16], 1.32; in assay [17], 0.225; in [18], 0.938; in [19] it was -0.243; in [20], 0.418. Further, the z-score in [2] is -2.58. In addition, the composite Z-score in [12] was 0.638 (inactive).
Take `CC(C)C(CO)N1C(=O)[C@@H]2[C@H]3C(=O)OCC=C[C@H]3OC23C=CCN(Cn2nnc4ccccc42)C(=O)[C@@H]13` (stereo not given in full): the composite z-score in assay [1] was -0.484; in [3] it was -0.734; in assay [4] it was -0.323; in assay [5], 0.608; in [6] it was -0.226; in assay [7], 0.35. In addition, the composite z-score in assay [8] is -0.358; in assay [9], -0.273; in [10] it was -0.284; in assay [11], -1.25; in assay [13], -0.226; in assay [14], -0.204. Also, the composite z-score in assay [15] is 0.931; in [16], -0.0704; in assay [17], -0.215; in [18], -0.821; in [19], -1.73; in [20] it was -1.34. The compound further registered a z-score in [2] of -0.634. Also, the composite Z-score in assay [12] is -0.274 (inactive).
On to `CCCCC(CC)C(O)C1C=CC2C(=O)NC(=O)C2N1Nc1ccccn1` (stereo not given), for which the composite z-score is 1.46 in assay [1]; 0.0645 in [3]; 1.07 in assay [4]; 0.431 in assay [5]; 0.0919 in assay [6]; -0.119 in assay [7]. In addition, the composite z-score in [8] was 1.19; in [9], 0.927; in assay [10], 1.36; in [11], 0.806; in assay [13] it was 0.0866; in assay [14], -0.0071. Further, the composite z-score in [15] was 0.677; in [16], 2.53; in assay [17], 0.321; in assay [18], 1.27; in assay [19], -0.105; in assay [20] it was 0.86. This compound also came in with a z-score in [2] of -0.201. Moreover, the composite Z-score in [12] was 0.975 (inactive).
On to `COC(=O)C(CC#Cc1ccc2c(c1)[C@]1(C(=O)N2)[C@H](C(=O)N2CCc3cc(OC)c(OC)cc3C2)[C@H]2C(=O)O[C@H](c3ccccc3)[C@H](c3ccccc3)N2[C@@H]1c1ccc(OCCO)cc1)C(=O)OC`, for which the composite z-score in assay [1] was 1.41; in [3], 0.633; in assay [4], 1.07; in assay [5], 0.16; in [6], -0.0236; in [7] it was -0.159. Also, the composite z-score was -0.198 in assay [8]; 0.254 in assay [9]; 1.08 in assay [10]; 0.438 in [11]; 0.239 in [13]; -0.0664 in assay [14]. The composite z-score came out at 0.413 in [15]; 2.17 in assay [16]; 0.969 in assay [17]; 1.31 in assay [18]; 0.506 in [19]; 0.942 in assay [20]. Moreover, in assay [2], the z-score is -1.21. Also, the composite Z-score in assay [12] is -0.715 (inactive).
As to `COCCOC(=O)N1C(=O)[C@@]2(c3ccccc31)[C@H](c1ccc(OCCO)cc1)N1[C@H](c3ccccc3)[C@H](c3ccccc3)OC(=O)[C@H]1[C@@H]2C(=O)NC[C@H](O)c1ccccc1`, the composite z-score is 1.44 in [1]; 0.0792 in assay [3]; 0.718 in assay [4]; 0.716 in assay [5]; -0.0758 in [6]; -0.141 in [7]. For the same compound, the composite z-score was 0.554 in [8]; 0.839 in assay [9]; 1.92 in assay [10]; 0.128 in assay [11]; 0.327 in assay [13]; -0.084 in assay [14]. Moreover, the composite z-score in assay [15] is 0.505; in assay [16], 1.91; in assay [17], 0.123; in assay [18], 1.29; in [19], 0.508; in [20], 1.02. In assay [2], this compound showed a z-score of -1.95. The composite Z-score in [12] was 0.774 (inactive).

(Values after PubChem BioAssay.)
